# GLS inh = qHTS for Inhibitors of Glutaminase (GLS) | Glutaminase kidney isoform, mitochondrial (Homo sapiens), O94925 | GLS enzymatic activity, qHTS titration | Potency, µM (titrated, usually from 45.5 µM), usual class: inhibitors | hit rate 0.21% among 410,000 | AID 624170, 2012
#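 Glutamate formation by hKGA was monitored fluorometrically using coupled glutamate oxidase, HRP and Amplex Red. Substrate was added as 1 mM L-glutamine solution; incubation was 30 min at RT after an initial read.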
# APEX1 inh = qHTS Assay for Inhibitors of the Human Apurinic/apyrimidinic Endonuclease 1 (APE1) | DNA repair nuclease/redox regulator APEX1 (Homo sapiens), P27695 | recombinant APE1, TAMRA/BHQ-2 abasic DNA cleavage fluorescence | Potency, µM (titrated, usually from 65.8 µM), actives largely listed as inhibitors | hit rate 0.35% among 350,000 | AID 2517, 2012; note: nearly all actives have a fitted effect of over 55% in size
#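 Compound pre-exposure to 0.75 nM APE1, 15 min at ambient temperature. Reaction initiated with 50 nM TAMRA/BHQ-2 THF substrate, read immediately in kinetic mode, 525 nm excitation, 598 nm emission.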
# POLI inh = qHTS for Inhibitors of Polymerase Iota; hit rate 1% among 390,000; Potency, µM (top dose mostly 115 µM), most hits filed as inhibitors; AID 588590, 2011; Pol iota fluorescent replication assay, 10 min; DNA polymerase iota (Homo sapiens), Q9UNA4
#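 Fluorescent replication assay read twice, at 0 min and 10 min after adding 50 nM (final) substrate. Enzyme (10 nM) and compounds were first incubated 15 min at room temperature; enzyme-free buffer wells were negative controls.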
# Pol kappa inh = qHTS for Inhibitors of Polymerase Kappa; Potency, µM (doses to about 107 µM), actives largely listed as inhibitors; hit rate 0.53% among 400,000; DNA polymerase kappa (Homo sapiens), Q9UBT6; purified Pol kappa, fluorescent DNA synthesis assay, 10 min
#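 10 nM Pol kappa preincubated 15 min at room temperature with compounds, then reaction started with substrate at 50 nM final. Fluorescence read kinetically at 0 and 10 min; buffer-only wells served as negative control.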
# Pol beta inh = qHTS Assay for Inhibitors of DNA Polymerase Beta; Potency, µM (doses to about 114 µM), hits mostly inhibitors; Pol beta primer extension/strand displacement, fluorescence kinetic; hit rate 1.3% among 340,000; AID 485314, 2010
#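 Reaction started by 50 nM substrate onto compound-treated Pol beta (10 nM, 15 min preincubation, room temperature); plates read at 0 min and 10 min. Normalized concentration-effect data fitted by four-parameter Hill equation.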
# Pol eta inh = qHTS for Inhibitors of Polymerase Eta. DNA polymerase eta (Homo sapiens), Q9Y253. recombinant Pol eta, fluorescent DNA replication assay. Potency, µM (top dose mostly 114 µM), most hits filed as inhibitors. hit rate 1.2% among 390,000
# Target sequence (Q9Y253 whole entry, looked up): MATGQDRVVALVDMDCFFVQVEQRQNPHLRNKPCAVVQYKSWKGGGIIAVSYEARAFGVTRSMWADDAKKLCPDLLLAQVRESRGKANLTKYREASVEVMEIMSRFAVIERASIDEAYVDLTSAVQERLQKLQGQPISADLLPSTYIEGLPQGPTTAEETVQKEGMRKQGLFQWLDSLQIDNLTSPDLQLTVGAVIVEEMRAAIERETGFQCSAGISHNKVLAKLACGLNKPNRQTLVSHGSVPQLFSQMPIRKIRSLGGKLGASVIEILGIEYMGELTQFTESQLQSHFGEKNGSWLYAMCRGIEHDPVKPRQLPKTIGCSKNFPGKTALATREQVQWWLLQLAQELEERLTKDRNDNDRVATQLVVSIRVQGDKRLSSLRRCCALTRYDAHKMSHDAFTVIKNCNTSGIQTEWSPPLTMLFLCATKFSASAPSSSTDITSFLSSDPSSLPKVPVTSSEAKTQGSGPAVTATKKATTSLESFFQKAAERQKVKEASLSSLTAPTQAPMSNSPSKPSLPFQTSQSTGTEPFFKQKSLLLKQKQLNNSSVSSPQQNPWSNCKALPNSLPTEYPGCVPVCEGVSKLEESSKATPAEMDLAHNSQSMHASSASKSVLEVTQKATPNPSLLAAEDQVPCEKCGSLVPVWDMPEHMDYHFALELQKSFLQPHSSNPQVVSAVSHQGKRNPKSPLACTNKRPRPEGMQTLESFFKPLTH
#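 Fluorescent replication assay: 50 nM final substrate added after a 15 min room-temperature compound preincubation with 10 nM enzyme. Signal taken at 0 min and again at 10 min.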
# Numbers stand for hits; – = inactive; ? = inconclusive; · = no result shown. An excerpt weighted towards active compounds, which were near 2.4% of everything screened. Calls come from the whole dose curve; as a rule, active = well fitted curve in the direction sought with a large enough effect; inconclusive = small, poorly fitted or top-dose-only effect, or another doubt; inactive = no such curve, though single readings can be large; an effect the other way counts as inactive or inconclusive.
SMILES,GLS inh,APEX1 inh,POLI inh,Pol kappa inh,Pol beta inh,Pol eta inh
Cc1ccc(-c2cc(C(=O)Oc3ccccc3)c3cccc(C)c3n2)cc1,–,·,?,–,?,50.1µM
COc1ccccc1N1C(=O)C=C(Sc2nc(C)cc(C)n2)C1=O,7.9µM,–,–,–,–,–
O=C(/C=C/c1ccco1)OCn1nnc2ccccc2c1=O,–,?,–,–,20µM,–
CCc1nnc(N/N=C/c2c(F)cccc2Cl)n1N,–,–,10µM,–,–,–
COc1ccccc1C1C2=C(N=c3s/c(=C/c4cccc(OCC(=O)O)c4)c(=O)n31)c1ccccc1CC2 (stereo unspecified),–,–,?,–,50µM,40µM
O=C(COc1ccc(Br)cc1Cl)c1ccc[nH]1,–,–,–,–,?,–
COC(=O)c1ccccc1NC1=C/C(=N\S(=O)(=O)c2cccs2)c2ccccc2C1=O,–,?,1.41µM,–,–,–
COc1cccc(C2C3=C(N=c4s/c(=C\c5cccc(O)c5)c(=O)n42)c2ccccc2CC3)c1OC (stereo unspecified),–,–,–,–,–,–
Cc1cc(C)c2c(=O)c(C#N)coc2c1,–,–,?,?,45µM,50µM
O=C(COC(=O)c1ccc(O)cc1O)NC1CCCCCC1,–,?,?,?,·,–
Cc1noc(/C=C/N(C)C)c1S(=O)(=O)N1CCCC(C(=O)Nc2ccc3c(c2)OCO3)C1 (stereo unspecified),–,?,–,–,–,–
CCn1c(=O)cc(OCC(=O)NCc2ccco2)c2ccccc21,–,?,?,–,45µM,?
O=C1NC(=O)/C(=C/c2ccccc2OCc2ccccc2)S1,?,–,–,–,–,–
Cc1cccc(-c2cc3c(nn2)-c2ccccc2C3=O)c1,–,–,–,–,–,–
COc1ccccc1CNC(=O)c1ccc(CS(=O)(=O)c2ccccc2OC)o1,–,–,–,–,–,–
O=C(N/N=C/c1ccccn1)c1sc2ccccc2c1Cl,–,–,–,–,44.7µM,?
CCOc1ccccc1C(O)C1=CC(=O)c2ccccc2C1=O (stereo unspecified),–,·,6.31µM,?,·,3.16µM
COc1ccc(Nc2cc(C)nc3ccc(OC)cc23)cc1,–,–,?,–,22µM,–
COc1cc(OC)c(NC(=O)CCCn2nc(C)c3sc4ccccc4c3c2=O)cc1Cl,–,·,?,?,15.8µM,–
Cc1ccc(OCC(=O)Nc2cc(NC(=O)COc3ccc(C)c(C)c3)cc(C(=O)O)c2)cc1C,–,–,–,–,50µM,?
COC(=O)c1ccc(NC(=O)c2cccc(N3C(=O)C4C5C=CC(C6CC56)C4C3=O)c2)cc1 (stereo unspecified),–,–,–,–,–,–
COC(=O)C1=C(O)C2(C(=O)O)CC(C(=O)OC)=C(O)C(C(=O)O)(C1)C2,11.2µM,–,–,–,–,–
CCOc1ccc(NC(=O)CCC(=O)NNC(=O)COc2ccc(C)cc2Br)cc1,–,–,70.8µM,–,?,–
Cc1ccc(-c2cc(C(=O)N/N=C/C(Br)=C/c3ccccc3)n[nH]2)o1,–,–,?,?,35.5µM,–
O=C(O)C1CCNCC1,·,?,–,–,–,–
COc1ccc(C2CC(c3ccc(Br)cc3)=NN2C(=O)CN2CCCC2)cc1 (stereo unspecified),–,–,–,–,–,–
Cc1noc(C)c1COC(=O)/C=C/c1ccc(Cl)cc1,–,–,–,–,–,–
